Inconclusive results are not listed. Active and inactive are the calls of the source. Calls come from the whole dose curve; as a rule, active = well fitted curve in the direction sought with a large enough effect; inconclusive = small, poorly fitted or top-dose-only effect, or another doubt; inactive = no such curve, though single readings can be large; an effect the other way counts as inactive or inconclusive.
Columns and labels:
[1] = molecular target: Aldehyde dehydrogenase, mitochondrial (Homo sapiens) (UniProt P05091); assay: qHTS for Inhibitors of the Aldehyde Dehydrogenase Family (ALDH2) Primary screen (AID 2061308); note: nearly all actives have a fitted effect of over 55% in size
[2] = molecular target: Retinaldehyde dehydrogenase 3 (Homo sapiens) (UniProt P47895); assay: qHTS for Inhibitors of the Aldehyde Dehydrogenase Family (ALDH1A3) Validation screen (AID 2061312); note: nearly all actives have a fitted effect of over 45% in size
[3] = molecular target: Retinaldehyde dehydrogenase 3 (Homo sapiens) (UniProt P47895); assay: qHTS for Inhibitors of the Aldehyde Dehydrogenase Family (ALDH1A3) Primary screen (AID 2061315)

Measured: Potency

C[C@@H](CN1CCC(n2c(=O)[nH]c3cc(Cl)ccc32)CC1)NC(=O)c1ccc2ccccc2c1
inactive: all assays above

CC(C)(C)CC(C)(C)c1ccc(OCCOCC[N+](C)(C)Cc2ccccc2)cc1
inactive: all assays above

Cc1ccc(O)cc1Nc1ccnc(Nc2cccc(C(N)=O)c2)n1
inactive: all assays above

CCN(Cc1ccccc1)C(=O)Cn1c(=O)n(C)c2cnc(-c3ccccc3)nc21
inactive: all assays above

CCOc1cc(C(C)(C)C)ccc1C1=NC(C)(c2ccc(Cl)cc2)C(C)(c2ccc(Cl)cc2)N1C(=O)N1CCN(CCCS(C)(=O)=O)CC1 (stereo unspecified)
inactive: all assays above

COc1ccc(C2=N[C@@H](c3ccc(Cl)cc3)[C@@H](c3ccc(Cl)cc3)N2C(=O)N2CCNC(=O)C2)c(OC(C)C)c1
inactive: all assays above

O=C(c1ccc(Cl)c([N+](=O)[O-])c1)N1CCN(c2ccccc2F)CC1
inactive: all assays above

O=C(NC1(c2ccccc2)CC1)c1c(CN2CCC(N3CCCCC3)CC2)c(-c2cccc(C(F)(F)F)c2)nc2cc(Br)ccc12
inactive: all assays above

CCc1cc2c(cc1CC)CC(NCC(O)c1ccc(O)c3[nH]c(=O)ccc13)C2 (stereo unspecified)
inactive: all assays above

Cc1cc(C)cc(-c2cnc3cc(Cl)c(-c4cccc(O)c4)cc3c2OCCCN)c1
inactive: all assays above

CN(C)C(=O)COC(=O)c1cc(-c2ccc(C3CCNCC3)cc2)c2ccc(-c3ccc(C(F)(F)F)cc3)cc2c1
inactive: all assays above

CC(Oc1cc(-n2cnc3ccc(CN4CCN(C)CC4)cc32)sc1C(N)=O)c1ccccc1C(F)(F)F (stereo unspecified)
inactive: all assays above

CC(=O)N1CCN([C@H]2CCN(C(=O)N(C)[C@H](C)c3cc(C(F)(F)F)cc(C(F)(F)F)c3)[C@@H](c3ccc(F)cc3C)C2)CC1
inactive: all assays above

Cc1ccccc1-c1cc(N2CCN(C)CC2)ncc1N(C)C(=O)C(C)(C)c1cc(C(F)(F)F)cc(C(F)(F)F)c1
inactive: all assays above

C[C@@H](O[C@H]1OCCN(Cc2n[nH]nc2CN(C)C)[C@H]1c1ccc(F)cc1)c1cc(C(F)(F)F)cc(C(F)(F)F)c1
inactive: all assays above

CC(C)c1nc(CN(C)C(=O)N[C@H](C(=O)N[C@@H](Cc2ccccc2)C[C@H](O)[C@H](Cc2ccccc2)NC(=O)OCc2cncs2)C(C)C)cs1
inactive: all assays above

CC(=O)OCC(=O)[C@@]1(O)[C@H](C)C[C@H]2[C@@H]3CCC4=CC(=O)C=C[C@]4(C)[C@@]3(F)[C@@H](O)C[C@@]21C
inactive: all assays above

Cc1ccc2nc(NC(=O)CSc3nc4c(c(=O)n3-c3ccc(F)cc3)SCC4)sc2c1
inactive: all assays above

COc1cc(/C=C/C(=O)N2CCN(CC(=O)N3CCCC3)CC2)cc(OC)c1OC
inactive: all assays above

Cc1ccc(C(=O)N(CCCN)C(c2oc3cc(Cl)ccc3c(=O)c2Cc2ccccc2)C(C)C)cc1 (stereo unspecified)
inactive: all assays above

Cc1nc2ccc(CN(C)c3ccc(C(=O)NC(CCC(=O)O)C(=O)O)s3)cc2c(=O)[nH]1 (stereo unspecified)
inactive: all assays above

Cc1cc(C)c(Nc2ccnc(Nc3ccc(C#N)cc3)n2)c(C)c1
inactive: all assays above

CC[C@H]1OC(=O)[C@H](C)[C@@H](O[C@H]2C[C@@](C)(OC)[C@@H](O)[C@H](C)O2)[C@H](C)[C@@H](O[C@@H]2O[C@H](C)C[C@H](N(C)C)[C@H]2O)[C@](C)(O)C[C@@H](C)C(=O)[C@H](C)[C@H]2OC(=O)O[C@@]21C
inactive: all assays above

OC(CNCCc1c[nH]c2ccccc12)Cn1c2ccccc2c2ccccc21 (stereo unspecified)
inactive: all assays above

O=C1Cc2c([nH]c3ccc(Br)cc23)-c2ncccc2N1
inactive: all assays above

C=CC(=O)Nc1cccc(CN2C(=O)N(c3c(Cl)c(OC)cc(OC)c3Cl)Cc3cnc(NCCCCN(CC)CC)nc32)c1
inactive: all assays above

CC(=O)OC1C(=O)C2(C)C(O)CC3OCC3(OC(C)=O)C2C(OC(=O)c2ccccc2)C2(O)CC(OC(=O)C(O)C(NC(=O)c3ccccc3)c3ccccc3)C(C)=C1C2(C)C (stereo unspecified)
inactive: all assays above

C=CS(=O)(=O)NC1CCN(C(=O)CNc2cc(I)c(Cl)cc2OC)CC1
inactive: all assays above

CC(NC(=O)Cc1cc(F)cc(F)c1)C(=O)NC1C(=O)N(C)c2ccccc2-c2ccccc21 (stereo unspecified)
inactive: all assays above

COc1cc2nc(N3CCC(N4CCCCC4)CC3)nc(NC3CCCCCC3)c2cc1OC
inactive: all assays above

C=C[C@H]1CN2CC[C@H]1C[C@H]2[C@H](O)c1ccnc2ccc(OC)cc12
inactive: all assays above

C#CCNCc1cc2cc(OCc3ccccc3)ccc2[nH]1
inactive: all assays above

Source: PubChem BioAssay (NCATS)
